BoNT-F LC inh: inhibitors of Botulinum neurotoxin F light chain protease; Multiplex microsphere protease cleavage assay, flow cytometry; inhibition, % at 10 µM; 0.22% of 360,000 active; in the data active = inhibition above about 35%, passing the limit was not always enough; inconclusive = no clear call, values can overlap the other calls; note: plate controls were buffer without enzyme for full effect and enzyme alone for no effect
Autofluor counter: flagged as autofluorescent in microsphere protease counterscreen; compound autofluorescence counterscreen, microsphere flow cytometry; hits give high values; fluorescence intensity (no concentration beside the values); 3.1% of 360,000 active; in the data active = fluorescence intensity above about 16000; inconclusive = no clear call, values can overlap the other calls
Anthrax LF inh2: anthrax lethal factor protease inhibition; P15917; multiplex microsphere protease cleavage assay, LF; inhibition, % at 10 µM; 0.12% of 360,000 active; AID 588501; note: plate controls were buffer without enzyme for full effect and enzyme alone for no effect
TcdB GH inh: TcdB glycohydrolase inhibition; TcdB glycohydrolase enzymatic assay, plate reader; inhibition, % at 9.99 µM; 0.24% of 350,000 active; in the data active = inhibition above about 10%
BoNT A protease: inhibitors of Botulinum neurotoxin A light chain protease. multiplex microsphere protease substrate cleavage, flow cytometry. inhibition, % at 10 µM. 0.17% of 360,000 active. AID 588499; note: plate controls were buffer without enzyme for full effect and enzyme alone for no effect
The depositor's hits bear a star; ? = inconclusive; . = not tested or not shown. Shown is part of a subset that was picked to be rich in hits. Cut-off read from the data, not from the text of the source, unless noted: active = inhibition above about 30%; inconclusive = no clear call, values can overlap the other calls; inactive = below that.

SMILES	BoNT-F LC inh	Autofluor counter	Anthrax LF inh2	TcdB GH inh	BoNT A protease
Cn1c(CSCc2ccc(Cl)c(Cl)c2)nnc1SCC(=O)Nc1nccs1	?	3739	-2	.	0
CCOC(=O)C1CCN(Cc2ccc(F)cc2)CC1	1	16511*	-1	-12	0
Cn1cnc(S(=O)(=O)N[C@@H]2C=C[C@H](CC(=O)N3CCN(c4ccccc4)CC3)O[C@H]2CO)c1	.	.	.	0	.
Clc1ccc(-c2nnc(-c3ccc(Br)o3)o2)c(Cl)c1	2	22190*	1	.	1
COc1ccc2nc(NC(=O)c3ccoc3C)sc2c1	1	21922*	1	2	1
COc1cc2cc(C(c3nnnn3C3CCCC3)N3CCc4ccccc43)c(=O)[nH]c2cc1OC (stereo unspecified)	5	19430*	0	1	6
CC[n+]1ccc(/C=C/c2ccc(N(C)C)cc2)c2ccccc21	-27	3492	-6	15*	6
CCC(=O)Nc1ccc2c(c1)OC[C@H](C)N(Cc1cncnc1)C[C@@H](C)[C@@H](OC)CN(C)C2=O	.	.	.	1	.
Cc1ccc(NC(=S)N2CCN(S(C)(=O)=O)CC2)cc1	-2	4862	-3	-1	-1
CC[C@H](C)NC(=O)CCCCCn1c(=S)[nH]c2c([nH]c3ccc(OC)cc32)c1=O	-4	3316	-2	1	0
Cc1ccc2nc(-c3ccccc3)cc(C(=O)N3CCc4ccccc4C3)c2c1	5	23070*	2	1	?
CC=Cc1ccc2n(c1=O)C[C@@H]1[C@@H](CO)[C@H](C(=O)NCc3ccncc3)N(Cc3cncnc3)[C@H]21 (mixture of isomers)	.	.	.	-1	.
O=S(=O)(c1cccc2nsnc12)N1CCOCC1	2	2883	-1	.	0
O=C(NNC(=O)C1CCCCC1)c1cnccn1	4	22696*	1	.	3
C=CCn1c(CCNC(=O)c2cccs2)nnc1SCC(=O)c1cccc([N+](=O)[O-])c1	5	14951	0	.	4
COc1ccc(C#Cc2cnc3c(c2)C(=O)N([C@H](C)CO)C[C@H](C)[C@H](CN(C)S(=O)(=O)c2cccs2)O3)cc1OC	.	.	.	0	.
O=C(C1CCOCC1)N1CC[C@@H]2[C@@H](CO)Nc3ccc(-c4ccc(F)cc4)cc3[C@@H]21	.	.	.	10*	.
O=C(CCc1ccc(S(=O)(=O)NCCc2ccccc2)cc1)NCc1ccc2c(c1)OCO2	-2	24716*	-1	.	-3
O=C(CSc1nnc(Cc2ccccc2)n1-c1ccccc1)NNC(=O)Cc1ccccc1	2	21981*	3	.	2
C[C@@H]1CN([C@@H](C)CO)C(=O)Cc2cc(NC(=O)Nc3ccc4c(c3)OCO4)ccc2O[C@H]1CN(C)S(C)(=O)=O	.	.	.	-1	.
COc1ccc(NC(=O)CCC(=O)OCc2ccc(C(=O)Oc3ccc(Cl)cc3)cc2)cc1	-1	19988*	-2	.	0
CC(C)CC(=O)CN1C(=O)C2(OCCO2)c2ccccc21	-1	23745*	2	.	-2
COc1ccc(/C=N/Nc2nnc(-c3ncc[nH]3)c3ccccc23)cc1	1	21400*	1	.	-1
CCc1cc(-c2n[nH]c(=S)n2C(C)c2ccccc2)cs1 (stereo unspecified)	5	21656*	0	.	6
CCCNC(=O)Nc1ccc2c(c1)OC[C@H](C)N(CC1CCCC1)C[C@H](C)[C@H](OC)CN(C)C2=O	.	.	.	-1	.
SMILES	BoNT-F LC inh	Autofluor counter	Anthrax LF inh2	TcdB GH inh	BoNT A protease
Nc1cc(=O)[nH]c(SCC(=O)N2CCc3ccccc3C2)n1	1	20269*	0	.	0
CCOC(=O)C1=C(C)OC(N)=C(C#N)C1c1ccc(OC)c(C)c1OC (stereo unspecified)	-2	20362*	1	.	?
CCOc1ccc(OCC)c(NC(=O)CSc2nc3c(c(=O)n(C)c(=O)n3C)n2C(C)C)c1	1	8054	-6	2	2
Oc1ccccc1-c1cnc2cccnn12	-7	3819	0	47*	0
COc1ccc(-c2cn(CC[C@H]3CC[C@H](NS(=O)(=O)c4ccccc4C)[C@@H](CO)O3)nn2)cc1	.	.	.	0	.
O=C(/C=C/c1ccco1)Nc1sc2c(c1C(=O)O)CCC2	-4	16426*	-4	7	-1
CCOc1cc(C#N)c(NC(=O)CSc2nnnn2-c2ccc(OC)cc2)cc1OCC	-11	22206*	-3	.	-9
CC(C)NC(=O)N(C)C[C@@H]1Oc2c(NC(=O)c3cnccn3)cccc2C(=O)N([C@H](C)CO)C[C@@H]1C	.	.	.	0	.
COc1cc(NC(=O)c2ccco2)c(OC)cc1NC(=O)CCC(=O)Nc1cc(C)cc(C)c1	-5	20576*	-2	.	-3
CC(=O)Oc1ccc2nc(/C=C/c3ccccc3)oc(=O)c2c1	?	3325	4	12*	5
CCOC(=O)C1CCN(C(=O)CSc2cc(=O)n(CC)c3ccccc23)CC1	-6	16952*	0	-1	-3
COCCCNC(=O)CSc1nc2ccccc2c(=O)n1CCCN1CCCCC1	4	4142	1	1	-1
O=C(C[C@@H]1C=C[C@H](NC(=O)c2ccccn2)[C@@H](CO)O1)NCc1cc(F)cc(F)c1	.	.	.	0	.
O=C(c1ccco1)c1cn(Cc2ccccc2Cl)c2ccccc12	-2	24624*	0	0	?
CCOC(=O)C1CCCN(C(=O)c2ccco2)C1 (stereo unspecified)	-1	23110*	3	.	1
CC(C)NC(=O)N(C)C[C@@H]1Oc2ccc(NC(=O)c3ccncc3)cc2C(=O)N([C@H](C)CO)C[C@H]1C	.	.	.	-4	.
O=C(c1cccc2c1-c1ccccc1/C2=N/O)N1CCCCC1	-3	20508*	3	.	?
COc1cc(CNCCCN2CCOCC2)cc(Br)c1OCC(=O)N1CCCCC1	13	18727*	3	2	10
O=C(Nc1c(C(=O)N2CCOCC2)cnn1-c1ccccc1)c1ccco1	-2	23770*	-4	.	?
CCSc1ccccc1C(=O)N1CCCC1	-6	23440*	-1	.	-2
CC(C)NC(=O)N(C)C[C@@H]1Oc2cc(C#Cc3ccccn3)ccc2S(=O)(=O)N([C@H](C)CO)C[C@H]1C	.	.	.	1	.
CC(=O)N1CC[C@H]2[C@@H]1c1cc(-c3ccc(C#N)cc3)ccc1N(C)[C@H]2CO	.	.	.	0	.
CCOc1ccc(N(C(C)C(=O)NC(C)CC)S(C)(=O)=O)cc1 (stereo unspecified)	-1	19908*	2	.	0
Cc1nc2ccccc2c2nc(NC(=O)Cc3ccccc3)nn12	-7	17263*	-8	.	?
C[C@@H]1CN([C@H](C)CO)C(=O)Cc2cc(NS(=O)(=O)c3cccs3)ccc2O[C@@H]1CN(C)S(=O)(=O)c1cn(C)cn1	.	.	.	-4	.
C[C@H]1CN([C@@H](C)CO)C(=O)c2cc(NS(=O)(=O)c3ccc(Cl)cc3)ccc2O[C@H]1CN(C)C(=O)NC1CCCCC1	.	.	.	0	.
